Hit rate of the full screen: of about 220,000 compounds, about 910 (0.41%) were called active. The list comes from a sample in which actives are over-represented; it also holds similar structures and randomly drawn compounds. Results with a measured potency or affinity are listed apart. Values without a mark were called inactive.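 The calls were made as follows: active = primary inhibition above the hit cutoff, then over 50% inhibition at one or more dose response concentrations (cut at about 23% in these data, passing the limit was not always enough); inconclusive = conflicting primary data, or primary hits not chosen for dose response; inactive = low primary inhibition, or under 50% at every dose.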
These molecules were tested against Aminopeptidase N (Plasmodium falciparum (isolate 3D7)) (UniProt O96935) (assay: malaria alanyl aminopeptidase activity blockers – biochemical, fluorogenic H-Leu-NHMec substrate, 1536-well (AID 1445;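 also: plate controls were DMSO full reaction for no effect and no enzyme background for full effect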)). Conditions: recombinant M1AAP, H-Leu-NHMec fluorogenic kinetic assay; at 30 µM, stronger effect = higher value unless noted.
Aminopeptidase N (Plasmodium falciparum (isolate 3D7)), sequence (O96935 whole entry, looked up): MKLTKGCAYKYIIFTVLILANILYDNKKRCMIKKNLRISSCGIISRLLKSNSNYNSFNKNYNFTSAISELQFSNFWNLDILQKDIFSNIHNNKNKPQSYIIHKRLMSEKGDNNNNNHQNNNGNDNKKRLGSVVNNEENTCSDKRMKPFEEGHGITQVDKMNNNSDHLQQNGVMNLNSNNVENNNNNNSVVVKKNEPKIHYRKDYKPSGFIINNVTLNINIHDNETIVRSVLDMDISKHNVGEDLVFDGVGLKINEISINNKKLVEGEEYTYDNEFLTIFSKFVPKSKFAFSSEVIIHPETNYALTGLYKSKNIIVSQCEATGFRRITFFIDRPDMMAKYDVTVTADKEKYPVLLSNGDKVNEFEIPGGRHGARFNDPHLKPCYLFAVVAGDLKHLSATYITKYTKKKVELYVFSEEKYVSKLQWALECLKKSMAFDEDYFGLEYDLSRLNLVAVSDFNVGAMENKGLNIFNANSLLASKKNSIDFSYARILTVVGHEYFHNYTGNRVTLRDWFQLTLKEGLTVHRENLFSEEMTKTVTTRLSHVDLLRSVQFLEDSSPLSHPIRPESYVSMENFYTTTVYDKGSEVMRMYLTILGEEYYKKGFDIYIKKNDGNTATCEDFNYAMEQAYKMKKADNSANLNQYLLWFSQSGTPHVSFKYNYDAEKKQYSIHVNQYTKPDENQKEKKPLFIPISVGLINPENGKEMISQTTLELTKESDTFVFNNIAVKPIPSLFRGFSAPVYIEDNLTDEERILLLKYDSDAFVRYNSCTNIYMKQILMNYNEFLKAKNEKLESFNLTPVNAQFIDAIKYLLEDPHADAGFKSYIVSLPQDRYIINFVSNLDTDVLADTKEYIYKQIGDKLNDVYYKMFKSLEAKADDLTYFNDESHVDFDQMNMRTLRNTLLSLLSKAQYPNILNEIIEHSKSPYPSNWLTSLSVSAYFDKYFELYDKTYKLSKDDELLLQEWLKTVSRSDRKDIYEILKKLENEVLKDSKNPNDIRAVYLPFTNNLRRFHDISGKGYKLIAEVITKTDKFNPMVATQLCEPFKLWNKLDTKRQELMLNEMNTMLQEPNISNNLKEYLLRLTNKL
Molecule `C(=N\Nc1nc2ccccc2[nH]1)/c1ccncc1` has an inhibition of 5.02%.
`O=C1CC(SC(=Nc2ccccc2)Nc2ccccc2)C(=O)N1c1ccc(Cl)c(Cl)c1` (stereo not given) showed an inhibition of -2.66%.
With `Cc1cc(NC(=O)c2cncc(Br)c2)n(-c2ccccn2)n1` the inhibition was 1.7%.
For `COCc1cc(C)nc(N/N=C/c2ccc(-c3ccc(C(=O)O)c(Cl)c3)o2)c1C#N`, the inhibition was 15.5%.
In the case of `O=c1[nH]c2ccc(Cl)cc2c(-c2ccccc2)c1N1CCOCC1`, the inhibition is reported as -3.98%.
Molecule `CCn1c(COc2cccc(C)c2C)nnc1SCC(=O)Nc1cc(C)on1` has an inhibition of 7.39%.
With `CC/C(=C\C1CCCCC1)C(NP(=O)(c1ccccc1)c1ccccc1)c1ccccc1` (stereo not given) the inhibition was 5.64%.
`CN1CCN(C(=O)CCNC(=O)Cn2ccc3ccccc3c2=O)CC1` showed an inhibition of 2.23%.
`O=C(c1ccco1)n1nc(-c2cccnc2)nc1NCc1ccco1` showed an inhibition of 16.8%.
With `CCOC(=O)CSc1nnc(CNC(=O)c2cccs2)n1CCc1ccccc1` the inhibition was -4.29%.
`CCN(CC)CCCNc1oc(-c2ccccc2[N+](=O)[O-])nc1C#N` was tested, and the inhibition was 9.93%.
`CCC(C)(C)n1nnnc1C(c1ccc2ncccc2c1)N1CCCCCC1` (stereo not given) showed an inhibition of 4.86%.
In the case of `CCCc1nnc(NC(=O)CN2CCN(C)CC2)s1`, the inhibition is reported as 5.59%.
Molecule `Cc1nn(C(=O)c2cccnc2)c(C)c1Sc1ccccc1` has an inhibition of 6.53%.
In the case of `Cc1c(CCC(=O)O)c(=O)oc2cc3oc4c(c3cc12)CCCC4`, the inhibition is reported as 8.26%.
`CCOC(=O)C1=C(O)C(=O)N(c2ccc(S(N)(=O)=O)cc2)C1c1ccc(Br)cc1` (stereo not given) gave an inhibition of 0.8%.
Molecule `CCOC(=O)NCc1cc(-c2nn(C)c(=O)c3ccccc23)ccc1C` has an inhibition of -0.16%.
`COc1cc(/C=N/NC(=O)c2cccc(NC(=O)c3ccccc3Cl)c2)ccc1O` was tested, and the inhibition was 21.6%.
`CC(c1ccccc1)N1C(=O)c2ccccc2C1O` (stereo not given) gave an inhibition of 0.46%.
Work on `Cc1ccc(C)c(-n2c(Cc3cccs3)n[nH]c2=S)c1` yielded an inhibition of -6.44%.
In the case of `NC(=O)N/N=C/c1ccccc1OC(=O)c1ccccc1Br`, the inhibition is reported as 0.59%.
Molecule `O=C(Nc1ccc2oc(-c3ccc(F)cc3)nc2c1)c1ccccc1F` has an inhibition of -4.88%.
`Cc1ccc2c(c1)NCCO2` was tested, and the inhibition was 9.62%.
`Cn1nnnc1SCC(=O)Nc1c(Cl)cccc1Cl` was tested, and the inhibition was -11.1%.
In the case of `CCS(=O)(=O)N1CCCC(C(=O)NCc2ccc3c(c2)OCO3)C1` (stereo not given), the inhibition is reported as 1.85%.
`O=C(NCc1cccs1)C(Cc1ccccc1)NS(=O)(=O)c1cccs1` (stereo not given) was tested, and the inhibition was 13.3%.
`CC1=NOC(=O)/C1=C/c1ccc(-c2ccc(Cl)cc2)o1` was tested, and the inhibition was 5.39%.
`Cc1ccc(N2/C(=N/c3nc(C)cc(C)n3)NC(=O)CC2C(=O)O)cc1` (stereo not given) was tested, and the inhibition was -5.89%.
`CC(=O)c1cccc(NC(=O)N2CCCc3ccccc32)c1` was tested, and the inhibition was 7.74%.
Work on `C=CCNC(=O)c1ccc([N+](=O)[O-])c(Cl)c1` yielded an inhibition of 1.78%.
Work on `CCC(C)(C)C1CCc2c(sc(NC(=O)c3cccs3)c2C(N)=O)C1` (stereo not given) yielded an inhibition of -0.66%.
In the case of `COc1ccc(-n2nnnc2SCC(=O)N2CCCC2)cc1OC`, the inhibition is reported as 0.63%.
For `COc1ccc(C(=O)Nn2c(SCC(=O)NCc3ccco3)nc3ccccc3c2=O)cc1`, the inhibition was 1.81%.
`CC1=C(C#N)C(=O)NC(=O)/C1=C/c1ccc(-c2ccc(S(N)(=O)=O)cc2)o1` showed an inhibition of 28.5%.
`Cc1ccc(S(=O)(=O)Nc2nc3n(n2)C(c2ccc(Cl)cc2)CC(=O)N3)cc1` (stereo not given) gave an inhibition of 4.26%.
Molecule `O=C(Cc1ccccc1)NS(=O)(=O)c1ccc(N=NN2CCOCC2)cc1` has an inhibition of 12.9%.
Molecule `Cc1nn(-c2ccccc2)c(C)c1NC(=O)Cc1cccs1` has an inhibition of 4.27%.
Work on `CC12CCC(=O)N1c1ccccc1C(=O)N2c1ccccc1` (stereo not given) yielded an inhibition of 5.47%.
In the case of `Cc1nc2ccccc2c2oc(C(=O)N3CCN(C(=O)c4ccco4)CC3)cc12`, the inhibition is reported as 25.5% (active).
For `O=C1C(C2=NC(C(=O)O)C3C(=O)N(c4ccccc4)C(=O)C23)=C(O)c2ccccc21` (stereo not given), the inhibition was 10.7%.
`Cc1sc(NC(=O)CSc2nnc(-c3ccc(F)cc3)o2)c(C#N)c1C` gave an inhibition of 16%.
In the case of `CC1CCCCC1NC(=O)C(=O)NCC1CCCO1` (stereo not given), the inhibition is reported as 0.74%.
Molecule `Cc1nc(NS(=O)(=O)c2ccccc2)sc1C(=O)NN` has an inhibition of 6.77%.
Work on `FC(F)C(F)(F)C1=CC(c2cccs2)=NCCN1` yielded an inhibition of 6.95%.
For `Cc1ccc(N2C(=O)c3ccccc3C2=O)cc1C`, the inhibition was 2.18%.
For `O=C(NCc1cccs1)C1CCN(S(=O)(=O)c2ccc3c(c2)OCCO3)CC1`, the inhibition was 23.4% (active).
With `Cc1ccc(CNC(=O)C2CCCN(S(=O)(=O)c3cccnc3)C2)cc1` (stereo not given) the inhibition was 13%.
`OC1=C(O)c2nc3ccccc3nc21` was tested, and the inhibition was -5.83%.
With `CC(=O)Nc1sc(C)c(C)c1C(=O)Nc1ccc(C)cc1` the inhibition was 10.1%.
`CN(C(=O)c1cnc2n(c1=O)CCS2)C1CCCCC1` showed an inhibition of 7.72%.
Molecule `O=Cc1ccc(-c2ccc(F)cc2)o1` has an inhibition of 12.4%.
`O=C(NN1C(=O)/C(=C/c2cccs2)SC1=S)c1ccncc1` was tested, and the inhibition was 20.6%.
With `CC1(C)CC(=O)C(C=NCCc2ccc(S(N)(=O)=O)cc2)=C(O)C1` the inhibition was 12%.
`O=C(CSc1nnc(-c2ccncc2)n1C1CCCCC1)Nc1ccccc1` showed an inhibition of 0.45%.
`CCCN(Cc1ccccc1)C(=S)Nc1ccc(C(C)=O)cc1` was tested, and the inhibition was 0.74%.
With `Cc1sc(NC(=O)CSc2nnc(-c3ccccc3)o2)c(C#N)c1C` the inhibition was 25% (active).
With `Cc1oc2c(C)c3oc(=O)c4c(c3cc2c1C)CCC4` the inhibition was 9.19%.
With `O=c1c2ccccc2nc(-c2cccc(Cl)c2)n1O` the inhibition was 26.1% (active).
For `c1cc2c(cc1C1=NNC(=NC3CC3)SC1)OCCO2`, the inhibition was 8.68%.
`CCC(=O)c1cc2c(C)cc(=O)oc2c(C)c1O` was tested, and the inhibition was 4.77%.
`CCOC(=O)CNC(=O)Cc1ccc(OC)cc1` gave an inhibition of -3.67%.
With `CCCn1c(=N)c(C(=O)NCC2CCCO2)cc2c(=O)n3cccc(C)c3nc21` (stereo not given) the inhibition was 7.23%.
Molecule `C/C(Cl)=C\Cn1c(O)c(N=O)c2ccccc21` has an inhibition of -2.4%.
Work on `CCOC(=O)C(NC(=O)CC)(Nc1ccccc1OC)C(F)(F)F` (stereo not given) yielded an inhibition of -0.34%.
`CCCCCCC(=O)N(O)C1CC(=O)N(Cc2ccccc2)C1=O` (stereo not given) was tested, and the inhibition was 37.9% (active).
